Screening results (PubChem BioAssay)
Rab9 promoter act – Rab9 promoter activation | Huh7 Rab9 promoter-luciferase reporter, luminescence, 24 h | Potency, µM (titrated, usually from 9.22 µM), for the others: at the top dose activation, negative = inhibition, most hits filed as activators | 320,000 compounds, 2.8% hits; note: % of control where 0% means no effect; nearly all actives have a fitted effect of over 60% in size
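Huh7 reporter line, Rab9 promoter upstream of luciferase. Compound exposure 24 h at 37 °C in reduced-serum medium with 10% FBS. Read-out: luminescence.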
NPC1 prom act – NPC1 promoter activation | Huh7 NPC1 promoter luciferase reporter, 24 h | Potency, µM (top dose mostly 9.22 µM), for inactives: at the top dose activation, actives largely listed as activators | 320,000 compounds, 2.4% hits | AID 485313; note: % of control where 0% means no effect; nearly all actives have a fitted effect of over 60% in size
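Stable NPC1-promoter luciferase Huh7 line; cpd (DMSO) 24 h, 37 °C, 5% CO2; Amplite luciferase reagent 10 min RT; luminescence readout. qHTS format.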
SMN2 splice enh – SMN2 splice variant enhancement; HEK293 SMN2-luciferase splicing reporter, luminescence, 30-36 h; Potency, µM (titrated, usually from 46.1 µM), inactives show at the highest dose activity change, positive = activation, usual class: activators; 210,000 compounds, 2.8% hits; note: % of control where 0% means no effect; nearly all actives have a fitted effect of over 55% in size
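HEK293 cells carry an SMN2 […]–luciferase reporter in which exon 7 inclusion puts luciferase in frame. Cells were plated 10-12 h before compound addition, then incubated 30-36 h at 37C. ONE-Glo luminescence was read; sodium butyrate at 4.5 mM final served as control.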
ELG1 genotox – induces genotoxicity in HEK293T cells with luciferase-tagged ELG1 | HEK293T ELG1-luciferase reporter, luminescence, 16 h | Potency, µM (series often up to 46 µM), for the others: at the top dose activity change, positive = activation, hits mostly activators | 330,000 compounds, 1.3% hits; note: % of control where 0% means no effect; nearly all actives have a fitted effect of over 60% in size
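Genotoxic stress is detected as increased luminescence from luciferase-tagged ELG1 in HEK293T cells, measured with ONE-Glo after a 16 hr treatment at 37 °C.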
FLuc modulator – firefly luciferase modulation, counter-screen for miR-21 project; purified FLuc, Km substrates, luminescence inhibition; Potency, µM (titrated, usually from 57.5 µM), for the others: at the top dose activity change, negative = inhibition, actives largely listed as inhibitors; 360,000 compounds, 6.9% hits; AID 588342;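 note: plate controls were vehicle for no effect and reference inhibitor for full effect; nearly all actives have a fitted effect of over 55% in size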
Target sequence (P08659 whole entry, looked up): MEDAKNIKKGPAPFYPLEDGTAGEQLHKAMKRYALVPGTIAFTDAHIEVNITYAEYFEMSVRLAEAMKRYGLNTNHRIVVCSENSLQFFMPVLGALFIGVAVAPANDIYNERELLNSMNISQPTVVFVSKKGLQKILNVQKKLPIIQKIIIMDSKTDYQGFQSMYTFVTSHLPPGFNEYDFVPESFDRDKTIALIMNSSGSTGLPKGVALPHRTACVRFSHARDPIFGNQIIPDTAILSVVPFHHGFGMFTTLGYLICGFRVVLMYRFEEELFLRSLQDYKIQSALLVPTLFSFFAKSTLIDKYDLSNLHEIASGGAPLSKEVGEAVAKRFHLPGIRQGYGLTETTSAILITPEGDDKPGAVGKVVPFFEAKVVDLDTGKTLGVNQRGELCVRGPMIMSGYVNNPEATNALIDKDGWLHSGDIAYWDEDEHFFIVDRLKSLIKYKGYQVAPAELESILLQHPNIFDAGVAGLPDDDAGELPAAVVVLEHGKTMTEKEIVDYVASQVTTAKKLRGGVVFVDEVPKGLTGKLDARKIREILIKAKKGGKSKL
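Purified P. pyralis luciferase (10nM final) with 10uM D-luciferin and 10uM ATP (Km levels) in 50mM Tris acetate pH 7.5, 10mM Mg acetate, 0.01% Tween-20, 0.05% BSA; qHTS 6-point titration, ~60 µM downward; luminescence read.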
* = called active by the depositor; ? = inconclusive; · = not tested or not shown; [ ] = remark or other dose. Hits are enriched below; roughly 7.5% of the tested compounds scored in any of these assays. Calls come from the whole dose curve; as a rule, active = well fitted curve in the direction sought with a large enough effect; inconclusive = small, poorly fitted or top-dose-only effect, or another doubt; inactive = no such curve, though single readings can be large; an effect the other way counts as inactive or inconclusive. Potency is the fitted concentration of half-maximal effect.

SMILES	Rab9 promoter act	NPC1 prom act	SMN2 splice enh	ELG1 genotox	FLuc modulator
CC(=O)c1sc(Nc2nc3cc4c(cc3s2)OCO4)nc1C	2µM*	3.55µM*	11.2µM*	?	3.79µM*
COc1cc(/C=C2\SC(=O)N(c3ccc(Cl)cc3)C2=O)cc([N+](=O)[O-])c1O	-3.4%	-9.5%	-12.9%	-5.9%	-5.8%
O=C(OCCc1ccccc1)c1cc(O)c(O)c(O)c1	16.0%	-1.9%	·	?	23.9µM*
Cc1nc(S/C(=C/c2ccc(-c3cccc(Cl)c3)o2)C(=O)O)n[nH]1	3.6%	0.2%	-23.3%	-4.4%	5.36µM*
Cc1c(CCC(=O)NCCCn2ccnc2)c(=O)oc2c(C)c3occ(C(C)(C)C)c3cc12	-0.8%	-2.6%	·	-7.4%	-0.4%
COc1ccc(Cl)cc1NC(=O)NCc1cccnc1	0.5%	-7.3%	·	0.0%	15.1µM*
Cc1occc1C(=O)NCCCCNC(=O)c1ccoc1C	3.2%	0.1%	-4.1%	-1.5%	-0.6%
COc1cc(/C=C2/C(=O)NN(c3cccc(C)c3)C2=O)ccc1OC(=O)c1ccco1	7.9%	-4.0%	6.2%	?	?
Nc1ccc2nc(Cc3ccccc3)[nH]c2c1	2.3%	0.3%	·	1.6%	?
Cc1nnc2sc(-c3ccc(N(C)C)cc3)nn2c1=O	?	3.16µM*	·	16.4µM*	7.57µM*
COC(=O)c1ccccc1NC(=O)Cn1nnc2sc(-c3ccccc3)cc2c1=O	·	·	-5.8%	·	-1.9%
COc1ccc(-c2ccc(SCC(=O)c3cccs3)nn2)cc1OC	-9.3%	-0.7%	?	4.1%	19µM*
FC(F)Oc1ccc(NC(=S)NC23CC4CC(CC(C4)C2)C3)cc1	22.4%	2.7%	·	-14.2%	19µM*
CCc1ccc(NC(=O)C2CCN(S(=O)(=O)c3cccc(-c4noc(C)n4)c3)CC2)cc1	·	·	·	·	-12.6%
COc1ccc(OC)c(S(=O)(=O)N/N=C\c2ccc3c(c2)OCO3)c1	21.4%	25.6%	·	?	9.53µM*
O=C(N/N=C/c1ccc(Br)cc1)c1ccc(F)cc1	24.2%	?	12.6µM*	?	6.01µM*
C=CC(C)N1C(=O)S/C(=C\c2ccc(N3CCOCC3)cc2C)C1=O (centres undefined)	?	?	-37.6%	?	10.7µM*
Cc1cc(C(=O)CSc2nc3ccccc3n2CCC#N)c(C)n1Cc1cccs1	?	25.0%	?	8.2µM*	?
Cc1cc(C)nc(N2N=C(CSc3ccc(Cl)cc3)CC2=O)n1	-4.0%	0.0%	-2.4%	-1.1%	?
CCCc1ccc(-c2cc(NC(=O)CSc3nnc(N)s3)n(-c3ccccc3)n2)cc1	1.26µM*	2.51µM*	·	?	0.213µM*
CCCC(=O)Nc1ccc2c(c1)nc(CCNC(=O)c1ccccc1)n2C	-3.6%	1.5%	-1.7%	-1.5%	4.1%
COc1ccc(C(=O)Nc2nnc(SCc3cc(=O)c4cccc(F)c4[nH]3)s2)cc1	·	·	·	·	21.3µM*
Cc1nc(-c2ccc3c(c2)OCO3)cs1	13.6%	17.2%	?	5.7%	15.1µM*
COc1ccc(-n2cc(C(=O)c3ccc4ccccc4c3O)cn2)cc1	9.7%	-1.3%	2.9%	-0.4%	-3.6%
O=C(COCC(=O)N/N=C/c1ccccc1F)N/N=C/c1ccccc1F	12.7%	-0.4%	7.6%	1.3%	?
SMILES	Rab9 promoter act	NPC1 prom act	SMN2 splice enh	ELG1 genotox	FLuc modulator
O=C(Nc1ncc([N+](=O)[O-])s1)c1ccc2c(c1)OCO2	1.26µM*	3.16µM*	·	?	0.107µM*
O/N=C/c1ccc(OCc2ccccc2)c(Cl)c1	3.55µM*	?	11.2µM*	16.4µM*	4.78µM*
COc1ccc(NS(=O)(=O)c2cccc(-c3nnc4n3CCCCC4)c2)cc1	1.1%	7.7%	-3.0%	-2.2%	1.2%
Cc1cc(S(=O)(=O)NCC(c2ccc(N(C)C)cc2)N2CCOCC2)ccc1F (centres undefined)	·	·	·	·	-1.4%
COc1cccc(Oc2ccc(C(F)(F)F)cc2N)c1	7.2%	4.6%	-14.3%[1.84 µM]	?	23.9µM*
O=C(N/N=C/c1ccncc1)c1cc2ccccc2cc1O	12.2%	-0.4%	·	?	7.57µM*
O=C(NCCSc1ccccc1)c1ccc(Br)cc1	0.562µM*	0.794µM*	6.31µM*	3.26µM*	1.35µM*
COc1cccc(C(=O)NC2CCN(CC(=O)NCc3ccccc3F)CC2)c1	-0.5%	-4.0%	·	0.2%	-0.6%
CCOC(=O)c1sc(N2C(=O)C(O)=C(C(=O)c3ccc(C)o3)C2c2cccc([N+](=O)[O-])c2)nc1C (centres undefined)	-1.3%	-1.0%	·	-1.3%	0.1%
CC(C)c1ccc(NC(=O)c2cc(Br)ccc2Br)cc1	14.0%	14.4%	3.8%	3.1%	?
COc1cc(OC)nc(NC2OC(=O)c3ccccc32)n1 (centres undefined)	-6.0%	1.5%	-3.2%	-3.3%	0.3%
Cc1ccc(Nc2ncnc3nc[nH]c23)cc1Cl	3.16µM*	3.55µM*	?	5.8µM*	?
O=C(CN1C(=O)COc2ccccc21)N(CCCN1CCOCC1)CC1CC=CCC1 (centres undefined)	16.2%	4.6%	-18.5%	-2.5%	-1.2%
O=C(COc1ccccc1)Nc1ccccc1Cl	?	?	-11.2%	?	15.1µM*
Cc1cc2nc(C3CCCN(C(=S)Nc4ccccc4C)C3)[nH]c2cc1C (centres undefined)	-0.5%	-2.3%	5.6%	0.9%	3.38µM*
CCOc1c(O)ccc(/C=C2\SC(=S)NC2=O)c1[N+](=O)[O-]	-7.0%	-0.5%	-8.8%	0.4%	13.5µM*
c1csc(-c2nc3ccccn3c2NC2CCCCC2)c1	-1.9%	-2.6%	-8.3%	-6.8%	-4.6%
O=Cc1ccc(OCCCOc2cccc3cccnc23)cc1	0.1%	-1.7%	·	16.0%	-6.4%
Cc1ccc(COc2ccc(Br)cc2/C=N/O)cc1	?	?	10.2%	?	13.5µM*
COc1ccc(N=Nc2ccc(N)nc2N)cc1	2.51µM*	1µM*	·	9.2µM*	2.39µM*
COc1ccc(OC)c(Nc2nc(=O)c3cccnc3s2)c1	-14.5%	-32.9%	3.4%	8.0%	16.9µM*
CC(=O)c1cccc(NC(=O)c2ccc(C(=O)Nc3cccc(C(C)=O)c3)nc2)c1	-1.9%	1.4%	3.7%	-0.3%	-8.1%
COc1ccccc1NS(=O)(=O)c1ccc(Cl)c(NC(=O)C(C)N2C(=O)c3ccccc3C2=O)c1 (centres undefined)	-7.7%	-0.2%	1.7%	4.2%	-3.4%
O=C(O)/C(=N/NC(=O)c1ccc(Cl)cc1)c1ccccc1	2.0%	-5.2%	·	6.7%	16.9µM*
Cc1cc(OC(=O)c2ccccc2C(F)(F)F)c([N+](=O)[O-])c(=O)[nH]1	-2.5%	0.1%	·	-0.3%	-1.8%
Cc1ccc(NC(=O)C2CCCCC2C(=O)O)cc1Cl (centres undefined)	-1.6%	-0.2%	-2.9%	0.2%	?
